# Results from PubChem BioAssay (EPA / NIEHS).
# Results filed as inconclusive are left out. The source made the active and inactive calls. Rule for the calls: active = hit-call score of the fitted dose curve at least 0.9, where 1 is the maximum; inconclusive = response in the unintended direction; inactive = score below 0.9.
# Target: Retinoic acid receptor RXR-alpha (Homo sapiens) (UniProt P19793)
# Assay: ATG_RXRa_TRANS: Attagene TRANS-FACTORIAL HepG2 Assay for human Retinoid X Receptor alpha (RXRa) (AID 2283012)
# Outline: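 TRANS format reporting activity of exogenous RXRa-Gal4 chimera in transiently transfected HepG2, 24 h exposure. Reporter transcripts quantified by RT-PCR with capillary electrophoresis, with gain of signal scored relative to DMSO.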
# Sequence of Retinoic acid receptor RXR-alpha (Homo sapiens) (P19793 whole entry, looked up): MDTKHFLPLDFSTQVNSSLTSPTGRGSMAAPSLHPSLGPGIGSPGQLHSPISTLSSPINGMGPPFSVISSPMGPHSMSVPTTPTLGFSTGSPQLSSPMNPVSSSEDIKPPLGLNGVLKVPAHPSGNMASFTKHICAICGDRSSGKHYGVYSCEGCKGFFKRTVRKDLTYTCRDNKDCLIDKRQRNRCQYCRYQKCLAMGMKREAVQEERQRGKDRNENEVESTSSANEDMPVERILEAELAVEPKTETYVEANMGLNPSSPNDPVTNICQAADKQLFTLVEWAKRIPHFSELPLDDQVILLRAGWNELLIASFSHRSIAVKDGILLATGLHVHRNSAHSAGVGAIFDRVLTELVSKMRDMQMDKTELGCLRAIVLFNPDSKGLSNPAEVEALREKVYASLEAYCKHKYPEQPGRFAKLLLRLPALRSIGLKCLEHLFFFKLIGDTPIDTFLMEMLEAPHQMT
row,SMILES,outcome
1,C=C(C)C1CCC(C)CC1O (configuration not stated),inactive
2,Cc1ccc(S)cc1,inactive
3,CCc1ccc(C=O)cc1,inactive
4,NC(=O)c1ccccc1Cl,inactive
5,CC(C=O)Cc1ccc(C(C)C)cc1 (configuration not stated),inactive
6,CCCCCC=CCC(=O)OC,inactive
7,CCCCCCOC(=O)CCCCC,inactive
8,CC(C)(N)CO,inactive
9,CCC/C=C/C=O,inactive
10,CC(=O)Nc1ccc(CC(=O)O)cc1,inactive
11,N#Cc1nc(Cl)c(Cl)c(Cl)c1Cl,inactive
12,CCC(C)(O)CCC=C(C)C (configuration not stated),inactive
13,COC(=O)OC,inactive
14,O=[N+]([O-])c1ccc(Nc2ccc(Nc3ccccc3)c(S(=O)(=O)O)c2)c([N+](=O)[O-])c1,inactive
15,CCN(CC)c1ccc2c(-c3ccccc3C(=O)O)c3ccc(=[N+](CC)CC)cc-3oc2c1,inactive
16,CCCCc1ccc(N)cc1,inactive
17,OCCOCCOCCOCCO,inactive
18,CC(C)(C#N)c1cc(Cn2cncn2)cc(C(C)(C)C#N)c1,inactive
19,C[Si](O[Si](C)(C)C)O[Si](C)(C)C,inactive

row,SMILES,outcome
1,CCOC(=S)SSC(=S)OCC,inactive
2,CCOC(=O)c1ccccc1OC,inactive
3,CN1Cc2c(N)cccc2C(c2ccccc2)C1 (configuration not stated),inactive
4,O=C(O)c1snc(Cl)c1Cl,inactive
5,C=C(C)C(=O)O,inactive
6,CNCCCC12CCC(c3ccccc31)c1ccccc12,inactive
7,CCC(=O)/C=C/C1C(C)=CCCC1(C)C (configuration not stated),inactive
8,COC(=O)C1=C(C)NC(C)=C(C(=O)OCCN(C)Cc2ccccc2)C1c1cccc([N+](=O)[O-])c1 (configuration not stated),inactive
9,N#Cc1ccccc1,inactive
10,CCCCOCCOCCSC#N,inactive
11,O=C(O)CCCCCCCC(=O)O,inactive
12,O=c1oc(=O)c2cc3c(=O)oc(=O)c3cc12,inactive
13,COc1ccc(NC(=O)CC(C)=O)cc1,inactive
14,Fc1c(F)c(F)c(Br)c(F)c1F,inactive
15,CN(C)c1ccc(O)c2c1C[C@H]1C[C@H]3[C@H](N(C)C)C(=O)C(C(N)=O)=C(O)[C@@]3(O)C(=O)C1=C2O,inactive
16,O=Nc1ccc(Nc2ccccc2)cc1,inactive
17,C=C(C)[C@@H]1CC[C@@H](C)C[C@@H]1O,inactive
18,CCCCCCCCCCCCOCCO,inactive

# Target: human Retinoid X Receptor beta (RXRb), RXRB (gene 6257) (UniProt P28702)
# Sequence (P28702 whole entry, looked up): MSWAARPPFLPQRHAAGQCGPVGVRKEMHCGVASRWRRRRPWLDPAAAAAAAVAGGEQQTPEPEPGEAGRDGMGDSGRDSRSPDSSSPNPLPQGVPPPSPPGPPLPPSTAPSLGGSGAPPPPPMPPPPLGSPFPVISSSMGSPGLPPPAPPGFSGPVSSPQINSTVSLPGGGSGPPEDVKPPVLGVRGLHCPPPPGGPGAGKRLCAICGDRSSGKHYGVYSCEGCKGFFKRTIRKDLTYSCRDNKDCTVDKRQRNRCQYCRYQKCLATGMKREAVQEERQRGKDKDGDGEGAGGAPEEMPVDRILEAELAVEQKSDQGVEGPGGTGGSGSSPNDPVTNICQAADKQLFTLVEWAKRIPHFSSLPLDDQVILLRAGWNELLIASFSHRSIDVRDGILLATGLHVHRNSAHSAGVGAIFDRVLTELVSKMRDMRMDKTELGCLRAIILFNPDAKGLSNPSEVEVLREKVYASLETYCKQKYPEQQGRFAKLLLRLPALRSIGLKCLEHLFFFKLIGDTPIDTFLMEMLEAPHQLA
# Assay: ATG_RXRb_TRANS: Attagene TRANS-FACTORIAL HepG2 Assay for human Retinoid X Receptor beta (RXRb) (AID 2283013)
# Outline: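 Readout is reporter transcript induction after 24 h dosing. It is measured by RT-PCR of total RNA followed by fluorescent capillary electrophoresis. HepG2 liver cells carry transfected multiple reporter units driven by an exogenous RXRb-Gal4 fusion; activity is relative to DMSO.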
SMILES,outcome,AC50
CC(C=O)Cc1ccc(C(C)C)cc1 (configuration not stated),inactive,–
C[Si](O[Si](C)(C)C)O[Si](C)(C)C,–,61.7 µM (active)
CCOC(=O)c1ccccc1OC,inactive,–
CCC(=O)/C=C/C1C(C)=CCCC1(C)C (configuration not stated),–,34.7 µM (active)
CCCCOCCOCCSC#N,inactive,–
